In the supplement of paper PMC6555819:

The sequences below were run on VDR:RXRa (NR concentration 270 nM, RXRa partner concentration 90 nM) (assay: PBM binding z-score (relative to random genomic background probes); higher = stronger binding; sequences stand for … in GC…GCGATTGACAGCGTAGAATGAAGG).
Method: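 Protein-binding microarray (Agilent 4x180K custom design, double-stranded 60-nt probes: 5' GC cap, 34-nt variable region, 24-nt constant primer region; full probe sequence given). Purified or IVT nuclear receptor:RXRα heterodimers (3:1 NR:RXRα, mostly 270:90 nM) or homodimers were incubated for 1 h in PBS with 2% milk and no ligand, then detected with Alexa488 antibodies. Fluorescence from o1-orientation probes (~5 replicates averaged) was converted to z-scores against 500 random hg19 background probes. Variable regions are seed direct-repeat (DR0–DR5) sites, all their single-nucleotide variants and half-site ablations.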

In order of rising PBM binding z-score:
1. CCTGCTAGGTCTATGGTCAGCTAAAGCAGCTCGC  -0.536
2. CGAACTAGGTGAAAGGACAGTGAAAGGCGACGTA  -0.353
3. CGAACTAGGTCCTTGACAGGACAGTGAATAGTAA  -0.351
4. CGTCCAACGTCAGCAGGTCAGTGAAAGCGACGTG  -0.198
5. CGAACTTGGTCAAAGGACAGTGAAAGGCGACGTA  -0.101
6. CGAACTAGGACATCCAGGACAGTGAATACATTGA  -0.0982
7. AATACAGGGTGATCGTAGGCCAGAGTACGCACAG  0.0765
8. TCGAGTAGGTTACGGAGGCATTCAGGGATGAAGA  0.176
9. CGCACTAGGTCAAAGGACAGTGAAAGGCGACGTA  1.35
10. TGGCCTAGGTCATGGGCCAGTATACCACGCGAAC  1.62
11. CGCACTAGGTCACCAGGACAGTGAAGAGGTTGGA  1.87
12. CCTCGGAGGACAACCGGAGGTCAGAGCTGCCAGA  1.9
13. ATCTCTAGGTAACAAGGTCAGTGAAAGAGAGGAC  2.12
14. TCGAGTAGGTTTCGGGGGCATTCAGGGATGAAGA  2.7
15. ATAGAAAGGTCGAAGGTGAGTATACCCACCCGAA  2.88
16. CCGAGTAGGTTACGAGGGGGTATTCAGTGCGAAT  2.95
17. CCTAGCAGGCCAGGGTCACCCAAGCATTTCGCTT  2.96
18. TAGCCTAGGTCATTCAGGGGCCAGTATGGAAAGC  3.13
19. GATCCAGGGTCAGCTAGAGGCCAGAGTATGGAAA  3.16
20. TCGAGTAGGTTACGGGGGCATACAGGGATGAAGA  3.54
21. CTCGAAAGGTCGTGGTCAGGTGAGTATACCAAAC  3.61
22. TCGAGTAGGTTACGGGGGCATTCAAGGATGAAGA  3.74
23. CCTAGATGGTCAGGAGGTCACACACCGGATATGA  3.76
24. CCGAGTAAGTTACGAGGGGGCATTCAGTGCGAAT  3.83
25. ATATGTAGGTTAGGGTCATTAAGAAAGTAGGGAA  3.86
26. CCTACTGGGCCATTCAGAGGTCATCGATCATATG  4.05
27. CCGAGTATGTTACGAGGGGGCATTCAGTGCGAAT  4.06
28. ATATGTAGGTAAGGGTCATTCAGAAAGTAGGGAA  4.1
29. CGTCTAAGGTCAGCAGGTCAGTGAAAGCGACGTG  4.3
30. ATATGTTGGTTAGGGTCATTCAGAAAGTAGGGAA  4.37
31. CCGAGTAGGTTACGAGGGGGCATTCAATGCGAAT  4.88
32. GCTAGTGGGTCAGTAAAAGGTCACACACCGGTCG  4.9
33. ATATGTAGGATATCGGGTCATTCAGTTTGCGCAT  4.94
34. ATATGTAGGTCAGGGTCATTCAGAAAGTAGGGAA  5.08
35. CGTCCAAGGTCAACAGGTCAGTGAAAGCGACGTG  5.16
36. ACTAGCAGGTCAAGGGTCACTCAAGATTAGTCCG  5.4
37. GCTTACGGGTCAAAGGTTATAACATGAATAGAAT  5.68
38. CGTTCAAGGTCATAGGAGGTCAGTGAAGACAGAT  6.67
39. CTATTTAGGTTAAGGGGGTCATTCAGTTTGAAAG  7.31
40. CTATGTAGGTTAAGGGGGTCATTTAGTTTGAAAG  7.32
